# According to PubChem BioAssay (NCATS):
# Results filed as inconclusive are left out. Where a call stands in place of a potency, no number is given. Unmarked numbers belong to inactive results. Calls of active or inactive are those of the source. The call rests on the fitted dose curve; in most records, active means well fitted curve in the direction sought with a large enough effect; inconclusive means small, poorly fitted or top-dose-only effect, or another doubt; inactive means no such curve, though single readings can be large; an effect the other way counts as inactive or inconclusive.
# Legend:
# MKL-1 = experiment: qHTS assay to identify novel small-molecules to repurpose for Merkel cell carcinoma treatment (AID 1296009); conditions: MCC and control cell lines, CellTiter-Glo viability, 72 h; series mostly up to 46 µM; further: nearly all actives have a fitted effect of over 60% in size; further: potency means the concentration at half of the fitted maximal effect
# How it was run: (§1)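 Viability readout: ATP luminescence (CellTiter-Glo) after 72 hr drug exposure at 37 degree celsius. Dose-response format was 8 points for NPC and 11 points for MIPE; data normalized to in-plate controls.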
# MKL-2 = experiment: as above; conditions: MCC and control cell lines, CellTiter-Glo viability, 72 h; series mostly up to 46 µM
# How it was run: as §1
# NIH3T3 = experiment: as above; conditions: MCC and control cell lines, CellTiter-Glo viability, 72 h; series mostly up to 44.8 µM
# How it was run: as §1
# UISO = experiment: as above; conditions: MCC and control cell lines, CellTiter-Glo viability, 72 h; series mostly up to 46 µM
# How it was run: as §1
# WaGa = experiment: as above; conditions: MCC and control cell lines, CellTiter-Glo viability, 72 h; series mostly up to 46 µM
# How it was run: as §1
# C33A = experiment: Primary qHTS to identify gynecologic anti-cancer compounds using libraries of approved drugs and bioactive compounds (AID 1345084); conditions: Gynecologic cancer cell panel viability, ATPlite luminescence, 48 h; series mostly up to 57.5 µM; further: nearly all actives have a fitted effect of over 55% in size
# How it was run: (§2)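 In this quantitative HTS, cell killing is estimated from loss of ATP-dependent luciferase light. Cells see five compound concentrations over a 48 h exposure.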
# CAOV3 = experiment: as above; conditions: Gynecologic cancer cell panel viability, ATPlite luminescence, 48 h; series mostly up to 57.5 µM
# How it was run: as §2
# CASKI = experiment: as above; conditions: Gynecologic cancer cell panel viability, ATPlite luminescence, 48 h; series mostly up to 57.5 µM
# How it was run: as §2
# Es-2 = experiment: as above; conditions: Gynecologic cancer cell panel viability, ATPlite luminescence, 48 h; series mostly up to 57.5 µM
# How it was run: as §2
# HeLa = experiment: as above; conditions: Gynecologic cancer cell panel viability, ATPlite luminescence, 48 h; series mostly up to 57.5 µM
# How it was run: as §2
# Hek293T = experiment: as above; conditions: Gynecologic cancer cell panel viability, ATPlite luminescence, 48 h, control line for the selectivity index; series mostly up to 57.5 µM
# How it was run: as §2
# JEG-3 = experiment: as above; conditions: Gynecologic cancer cell panel viability, ATPlite luminescence, 48 h; series mostly up to 57.5 µM
# How it was run: as §2
# OV90 = experiment: as above; conditions: Gynecologic cancer cell panel viability, ATPlite luminescence, 48 h; series mostly up to 57.5 µM
# How it was run: as §2
# PA-1 = experiment: as above; conditions: Gynecologic cancer cell panel viability, ATPlite luminescence, 48 h; series mostly up to 57.5 µM
# How it was run: as §2
# Tov-21-G = experiment: as above; conditions: Gynecologic cancer cell panel viability, ATPlite luminescence, 48 h; series mostly up to 57.5 µM
# How it was run: as §2
# Tov112D = experiment: as above; conditions: Gynecologic cancer cell panel viability, ATPlite luminescence, 48 h; series mostly up to 57.5 µM
# How it was run: as §2
# [1] = Drug repurposing screens with cells derived from glioblastoma tumor samples (AID 1345199); conditions: GBM patient neurospheres viability, ATP luminescence, 48 h; further: nearly all actives have a fitted effect of over 40% in size; further: potency means the concentration at half of the fitted maximal effect
# How it was run: (§3)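 Primary testing used CD133+ neurospheres from four GBM patients, seven concentrations, 48 h exposure and ATP-based viability; confirmation added three slower-growing patient lines.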
# astro = experiment: as above; conditions: viability, ATP luminescence, 48 h; series mostly up to 45.9 µM
# How it was run: as §3
# SKOV3 = experiment: Primary qHTS to identify gynecologic anti-cancer compounds using libraries of approved drugs and bioactive compounds (AID 1345084); conditions: Gynecologic cancer cell panel viability, ATPlite luminescence, 48 h; series mostly up to 57.5 µM; further: nearly all actives have a fitted effect of over 55% in size
# How it was run: as §2
# [2] = at 45.9 µM (top of the series), tumour line B
# [3] = at 45.9 µM (top of the series), tumour line D
# [4] = at 46.1 µM (top of the series), tumour line C
# [5] = at 46 µM (top of the series), tumour line A
smiles,measurement,setting,value
CCN1CCCC1CNC(=O)c1cc(S(=O)(=O)CC)c(N)cc1OC (centres undefined),Potency,MKL-1,inactive
same,Potency,MKL-2,inactive
same,outcome,NIH3T3,inactive
same,Potency,UISO,inactive
same,Potency,WaGa,inactive
same,Potency,C33A,inactive
same,Potency,CAOV3,inactive
same,Potency,CASKI,inactive
same,Potency,Es-2,inactive
same,Potency,HeLa,inactive
same,Potency,Hek293T,inactive
same,Potency,JEG-3,inactive
same,Potency,OV90,inactive
same,Potency,PA-1,inactive
same,Potency,Tov-21-G,inactive
same,Potency,Tov112D,inactive
same,"activity, negative = cell killing",[1]; [2],6.58%
same,"activity, negative = cell killing",[1]; [3],-2.77%
same,"activity, negative = cell killing",[1]; [4],-4.87%
same,Potency,astro,inactive
NC12CC3CC(CC(C3)C1)C2,Potency,MKL-1,inactive
same,Potency,MKL-2,inactive
same,outcome,NIH3T3,inactive
same,Potency,UISO,inactive
same,Potency,WaGa,inactive
same,Potency,C33A,inactive
same,Potency,CAOV3,inactive
same,Potency,CASKI,inactive
same,Potency,Es-2,inactive
same,Potency,HeLa,inactive
same,Potency,Hek293T,inactive
same,Potency,JEG-3,inactive
same,Potency,OV90,inactive
same,Potency,PA-1,inactive
same,Potency,SKOV3,inactive
same,Potency,Tov-21-G,inactive
same,Potency,Tov112D,inactive
same,"activity, negative = cell killing",[1]; [2],-22.3%
same,"activity, negative = cell killing",[1]; [5],14.4%
same,"activity, negative = cell killing",[1]; [4],2.2%
same,Potency,astro,inactive
Nc1c2c(nc3ccccc13)CCCC2,Potency,MKL-1,inactive
same,Potency,MKL-2,inactive
same,outcome,NIH3T3,inactive
same,Potency,UISO,inactive
same,Potency,WaGa,inactive
same,Potency,C33A,inactive
same,Potency,CAOV3,inactive
same,Potency,CASKI,inactive
same,Potency,Es-2,inactive
same,Potency,HeLa,inactive
same,Potency,Hek293T,inactive
same,Potency,JEG-3,inactive
same,Potency,OV90,inactive
same,Potency,PA-1,inactive
same,Potency,Tov-21-G,inactive
same,Potency,Tov112D,inactive
same,"activity, negative = cell killing",[1]; [2],1.31%
same,"activity, negative = cell killing",[1]; [4],-23.5%
same,Potency,[1]; tumour line A,20 µM (active)
COc1ccc2[nH]cc(CCNC(C)=O)c2c1,Potency,MKL-1,inactive
same,Potency,MKL-2,inactive
same,outcome,NIH3T3,inactive
same,Potency,UISO,inactive
same,Potency,WaGa,inactive
same,Potency,C33A,inactive
same,Potency,CAOV3,inactive
same,Potency,CASKI,inactive
same,Potency,Es-2,inactive
same,Potency,HeLa,inactive
same,Potency,Hek293T,inactive
same,Potency,JEG-3,inactive
same,Potency,OV90,inactive
same,Potency,PA-1,inactive
same,Potency,SKOV3,inactive
same,Potency,Tov-21-G,inactive
same,Potency,Tov112D,inactive
same,"activity, negative = cell killing",[1]; [2],-3.86%
same,"activity, negative = cell killing",[1]; [3],3.96%
same,"activity, negative = cell killing",[1]; [5],-18.9%
same,"activity, negative = cell killing",[1]; [4],-11.3%
NC(=O)OCC(COC(N)=O)c1ccccc1,Potency,MKL-1,inactive
same,Potency,MKL-2,inactive
same,outcome,NIH3T3,inactive
same,Potency,UISO,inactive
same,Potency,WaGa,inactive
same,Potency,C33A,inactive
same,Potency,CASKI,inactive
same,Potency,Es-2,inactive
same,Potency,HeLa,inactive
same,Potency,Hek293T,inactive
same,Potency,JEG-3,inactive
same,Potency,OV90,inactive
same,Potency,PA-1,inactive
same,Potency,SKOV3,inactive
same,Potency,Tov-21-G,inactive
same,Potency,Tov112D,inactive
same,"activity, negative = cell killing",[1]; [2],2.73%
same,"activity, negative = cell killing",[1]; [3],-0.95%
same,"activity, negative = cell killing",[1]; [5],-11.1%
same,"activity, negative = cell killing",[1]; [4],48.2%
same,Potency,astro,inactive
O=C(CCCN1CCC(O)(c2ccc(Cl)cc2)CC1)c1ccc(F)cc1,Potency,MKL-1,inactive
same,Potency,MKL-2,inactive
same,outcome,NIH3T3,inactive
same,Potency,UISO,inactive
same,Potency,WaGa,inactive
same,Potency,C33A,inactive
same,Potency,CASKI,inactive
same,Potency,Es-2,inactive
same,Potency,HeLa,inactive
same,Potency,Hek293T,inactive
same,Potency,JEG-3,inactive
same,Potency,Tov112D,inactive
same,"activity, negative = cell killing",[1]; [4],-10.7%
same,Potency,[1]; tumour line A,11.2 µM (active)
same,Potency,[1]; tumour line D,15.8 µM (active)
Nc1nnc(-c2cccc(Cl)c2Cl)c(N)n1,Potency,MKL-1,inactive
same,Potency,MKL-2,inactive
same,outcome,NIH3T3,inactive
same,Potency,UISO,inactive
same,Potency,WaGa,inactive
same,Potency,C33A,inactive
same,Potency,CAOV3,inactive
same,Potency,CASKI,inactive
same,Potency,Es-2,inactive
same,Potency,HeLa,inactive
same,Potency,Hek293T,inactive
same,Potency,JEG-3,inactive
same,Potency,OV90,inactive
same,Potency,PA-1,inactive
same,Potency,SKOV3,inactive
same,Potency,Tov-21-G,inactive
same,Potency,Tov112D,inactive
same,"activity, negative = cell killing",[1]; [2],-10.9%
same,"activity, negative = cell killing",[1]; [3],-13.4%
same,"activity, negative = cell killing",[1]; [5],-13.9%
same,"activity, negative = cell killing",[1]; [4],-25.4%
CN1CCC(=C2c3ccccc3CC(=O)c3sccc32)CC1,Potency,MKL-1,inactive
same,Potency,MKL-2,9.44 µM (active)
same,outcome,NIH3T3,inactive
same,Potency,UISO,inactive
same,Potency,WaGa,29.9 µM (active)
same,Potency,C33A,inactive
same,Potency,CAOV3,inactive
same,Potency,CASKI,inactive
same,Potency,Es-2,inactive
same,Potency,HeLa,inactive
same,Potency,Hek293T,inactive
same,Potency,JEG-3,inactive
same,Potency,OV90,inactive
same,Potency,PA-1,inactive
same,Potency,SKOV3,inactive
same,Potency,Tov-21-G,inactive
same,Potency,Tov112D,inactive
same,"activity, negative = cell killing",[1]; [4],-13.4%
same,Potency,[1]; tumour line A,14.1 µM (active)
same,Potency,[1]; tumour line D,12.6 µM (active)
COc1cc2nc(N3CCN(C(=O)C4COc5ccccc5O4)CC3)nc(N)c2cc1OC (centres undefined),Potency,MKL-1,inactive
same,Potency,MKL-2,inactive
same,outcome,NIH3T3,inactive
same,Potency,UISO,inactive
same,Potency,WaGa,inactive
same,Potency,C33A,inactive
same,Potency,CASKI,inactive
same,Potency,Es-2,inactive
same,Potency,HeLa,inactive
same,Potency,Hek293T,inactive
same,Potency,JEG-3,inactive
same,Potency,PA-1,inactive
same,Potency,Tov-21-G,inactive
same,Potency,Tov112D,inactive
same,"activity, negative = cell killing",[1]; [2],-16.3%
same,"activity, negative = cell killing",[1]; [3],-29.3%
same,"activity, negative = cell killing",[1]; [4],-17.1%
same,Potency,[1]; tumour line A,11.2 µM (active)
same,Potency,astro,inactive
CC(=O)OCC(CCn1cnc2cnc(N)nc21)COC(C)=O,Potency,MKL-1,inactive
same,Potency,MKL-2,inactive
same,outcome,NIH3T3,inactive
same,Potency,UISO,inactive
same,Potency,WaGa,inactive
same,Potency,C33A,inactive
same,Potency,CASKI,inactive
same,Potency,Es-2,inactive
same,Potency,HeLa,inactive
same,Potency,Hek293T,inactive
same,Potency,JEG-3,inactive
same,Potency,OV90,inactive
same,Potency,PA-1,inactive
same,Potency,SKOV3,inactive
same,Potency,Tov-21-G,inactive
same,Potency,Tov112D,inactive
same,"activity, negative = cell killing",[1]; [2],-16.1%
same,"activity, negative = cell killing",[1]; [3],-3.4%
same,"activity, negative = cell killing",[1]; [5],-17.2%
same,"activity, negative = cell killing",[1]; [4],-0.294%
same,Potency,astro,inactive
CC1COc2c(N3CCN(C)CC3)c(F)cc3c(=O)c(C(=O)O)cn1c23 (centres undefined),Potency,MKL-1,inactive
same,Potency,MKL-2,inactive
same,outcome,NIH3T3,inactive
same,Potency,UISO,inactive
same,Potency,WaGa,inactive
same,Potency,C33A,inactive
same,Potency,CASKI,inactive
same,Potency,Es-2,inactive
same,Potency,HeLa,inactive
same,Potency,Hek293T,inactive
same,Potency,JEG-3,inactive
same,Potency,OV90,inactive
same,Potency,PA-1,inactive
same,Potency,SKOV3,inactive
same,Potency,Tov-21-G,inactive
same,Potency,Tov112D,inactive
same,"activity, negative = cell killing",[1]; [2],-12.3%
same,"activity, negative = cell killing",[1]; [3],-0.592%
same,"activity, negative = cell killing",[1]; [5],-24.5%
same,"activity, negative = cell killing",[1]; [4],-10.7%
same,Potency,astro,inactive
